High-throughput results (PubChem)
S1P4 agonist: activates the human S1P4 receptor; O95977; S1P4-expressing cell line, agonist reporter assay; activation, % at 4.98 µM; 220,000 tested, 0.35% active; in the data active means activation above about 11%
Target sequence (O95977 whole entry, looked up): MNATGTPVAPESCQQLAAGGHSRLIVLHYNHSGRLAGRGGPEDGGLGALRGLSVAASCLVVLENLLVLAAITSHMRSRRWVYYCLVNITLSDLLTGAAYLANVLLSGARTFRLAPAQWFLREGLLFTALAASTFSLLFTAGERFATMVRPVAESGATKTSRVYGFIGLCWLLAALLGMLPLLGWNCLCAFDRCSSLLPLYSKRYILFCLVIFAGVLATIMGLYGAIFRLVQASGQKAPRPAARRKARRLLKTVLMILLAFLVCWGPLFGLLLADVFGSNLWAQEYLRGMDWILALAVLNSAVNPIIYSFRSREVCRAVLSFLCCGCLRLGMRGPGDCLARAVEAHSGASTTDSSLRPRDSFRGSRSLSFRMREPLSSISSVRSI
ROMK mod: modulates human ROMK potassium channel activity. P48048. Tet-inducible ROMK, thallium flux fluorescence; actives lie on both sides. B-score at 10 µM. 130,000 tested, 2% active. AID 1918;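 active means signal ratio slope over the read window, or its plate-corrected B-score, at least 3 SD from the plate mean, either direction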;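 further: B-score of the F/F0 ratio slope over 7 to 12 s after thallium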
RAM inhibit: blocks the yeast RAM network; inhibition, % at 50 µM; S. cerevisiae dse1pr::URA3 reporter, 5-FOA growth OD615, 2 d; analog-sensitive cbk1-as2 kinase mutant strain; AID 868; 190,000 tested, 1.8% active;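 active means inhibition above a set limit, 3 SD over mean compound inhibition, cut at about 8.4% in these data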;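 further: inhibition rescues growth on 5-FOA so higher OD means more RAM inhibition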
Cl transport mod: modulators of human KCC2 chloride dependent transport; AID 1456; 190,000 tested, 2.2% active; B-score of Tl+ flux slope (higher = more flux/activation; lower = inhibition) at 10 µM; Q9H2X9; KCC2 cells, thallium flux FluoZin-2 fluorescence;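 active means thallium flux slope and its plate-corrected score both differing from the plate sample mean at a set confidence after two filtering rounds, in either direction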;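 further: slope of fluorescence scaled to starting intensity during 10 to 20 s after thallium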
S1P4 antagonist: human S1P4 receptor antagonism | inhibition, % at 4.98 µM | 220,000 tested, 0.26% active | S1P4-expressing cells, antagonist mode, reporter read-out; in the data active means inhibition above about 29%
S1P3 antag: blocks the human S1P3 receptor. Q99500. CHO S1P3 NFAT-BLA reporter, FRET fluorescence, antagonist mode. inhibition, % at 4.98 µM. 170,000 tested, 0.27% active;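 active means inhibition above the plate cutoff, the mean inhibition of test wells on that plate plus 3 SD, cut at about 28% in these data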;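 further: cells challenged with S1P at its EC80 of 0.8 µM; blue over green emission ratio from cleaved BLA substrate after 4 h stimulation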
KCC2 secondary: confirmation of human KCC2 transport modulators; AID 1713; normalised thallium flux (F/F0 slope) at 10 µM; 3,700 tested, 15% active; HEK293-KCC2, thallium flux, FluoZin2 fluorescence; stronger effect = higher value; shares compounds with Cl transport mod;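 active means thallium flux slope above the same plate's solvent-only control mean plus 3 SD; inconclusive means the two replicate wells disagree; inactive means no significant difference from solvent-only control wells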
KCC2 bumet counter: bumetanide-insensitive thallium flux in KCC2 cells with ouabain, counter-screen. 3,700 tested, 49% active. shares compounds with Cl transport mod. HEK293-KCC2 + bumetanide/ouabain, thallium flux FluoZin2; stronger effect = higher value. normalized thallium flux at 10 µM;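 active means thallium entry rate above the same plate's blocked-transporter control wells by more than 3 SD; inconclusive means the two repeat wells disagree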;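 further: raw slope of fluorescence over initial fluorescence between 10 and 20 s after thallium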
KCC2 secondary2: confirmation of human KCC2 transport modulators; HEK293-KCC2, thallium flux FluoZin2 fluorescence; actives lie on both sides; F/F0 rise rate, 10–20 s post-thallium; AID 1715; normalized thallium flux at 10 µM; shares compounds with Cl transport mod; 3,700 tested, 23% active;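 active means thallium flux slope more than 3 SD above or below the plate's solvent-only control mean, mostly below; inconclusive means the two repeat wells disagreed; inactive means no significant shift from solvent-only controls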
HEK counter1: acts in parental HEK cells, KCC2 counter-screen; shares compounds with Cl transport mod; HEK293 parental cells, thallium flux FluoZin2, ouabain; baseline-ratio fluorescence slope, 10–20 s after thallium; thallium flux rate (normalised fluorescence) at 10 µM; 3,700 tested, 46% active; AID 1716;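 active means thallium flux rate significantly above the same plate's solvent-only control wells, beyond their mean plus 3 SD; inconclusive means the two replicate wells gave conflicting results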
KCC2 ouabain: modulates human KCC2 on retest with ouabain | 3,700 tested, 48% active | raw Tl+ flux slope (below DMSO = inhibition, above = activation) at 10 µM | shares compounds with Cl transport mod | HEK293-KCC2, thallium flux FluoZin2 fluorescence; bidirectional: low = inhibitor, high = activator;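 active means thallium flux slope beyond 3 SD from same-plate DMSO control mean in most replicates, usually higher, sometimes lower; inconclusive means repeat tests gave conflicting results; inactive means no significant difference from controls in most replicates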;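 further: slope of initial-normalized fluorescence between seconds 10 and 20 after thallium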
HEK293 Tl flux2: parental HEK flux effect, counter-screen 2; shares compounds with Cl transport mod; HEK293 parental, thallium flux FluoZin-2 fluorescence slope; thallium flux slope at 10 µM; 3,700 tested, 33% active;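 active means thallium flux slope above the same plate's solvent-control mean plus 3 SD in both duplicate wells; inconclusive means duplicate wells that disagreed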;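 further: run without ouabain in cells lacking the KCC2 cotransporter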
Numbers stand for hits; – = inactive; ? = inconclusive; · = no result given. Compounds with a hit are over-represented: about 5.1% of the library has one in this group of screens.

SMILES	S1P4 agonist	ROMK mod	RAM inhibit	Cl transport mod	S1P4 antagonist	S1P3 antag	KCC2 secondary	KCC2 bumet counter	KCC2 secondary2	HEK counter1	KCC2 ouabain	HEK293 Tl flux2
CC(C)(C)c1ccc(COc2ccsc2C(=O)O)cc1	–	·	–	-2.79	–	–	–	–	–	–	–	?
CC(C)Oc1ccc(CNC(=S)N/N=C/c2ccc([N+](=O)[O-])cc2)cc1	–	·	–	3.6	–	·	–	–	–	–	–	–
CCOC(=O)c1cnc(SC)nc1N	–	·	–	–	–	·	·	·	·	·	·	·
CC1C/C(=N\NC(=O)c2ccc([N+](=O)[O-])cc2)CC(C)(C)C1 (stereo unspecified)	–	·	·	5.43	–	–	–	0.0163	–	0.00901	0.027	?
CCC(=O)N1CCN(c2ccc(NC(=O)c3cc4ccccc4o3)cc2Cl)CC1	–	·	–	–	–	–	·	·	·	·	·	·
CC(C)=Cc1oc2ccc([N+](=O)[O-])cc2c1N1CC(C)OC(C)C1 (stereo unspecified)	–	–	–	–	–	–	·	·	·	·	·	·
c1ccc(CC2CCN(c3nnnn3-c3ccccc3)CC2)cc1	–	–	–	·	–	–	–	–	–	?	0.016	–
Cc1cc(=O)n(CC(=O)Nc2cc(Cl)ccc2C)c(C(C)C)n1	–	–	–	–	–	–	·	·	·	·	·	·
Cc1ccc(S(=O)(=O)NNC(=S)NC(=O)c2ccc([N+](=O)[O-])cc2)cc1	–	–	–	–	–	–	·	·	·	·	·	·
O=C(/C(Cl)=C/Nc1ccc(Br)cn1)C(F)(F)F	–	–	–	–	–	–	·	·	·	·	·	·
O=[N+]([O-])c1ccccc1Sc1nccn1Cc1ccccc1	–	·	–	-4.2	–	–	–	–	–	?	0.013	–
COCCCNC(=O)C(C#N)c1nc2ccccc2nc1N1CCCC1 (stereo unspecified)	–	·	–	–	–	·	?	-0.000272	0.0193	0.00528	0.0125	?
CCOc1ccc(/C=C/C(=O)c2ccccc2)cc1	–	·	·	–	–	–	·	·	·	·	·	·
O=C(Nc1nnc(-c2ccncc2)o1)c1ccccc1F	–	–	–	–	–	–	·	·	·	·	·	·
CCCCS(=O)(=O)/C=C\C1C2C=CC(C2)C1S(=O)(=O)CCCC (stereo unspecified)	–	·	–	·	–	–	·	·	·	·	·	·
c1coc(CNc2c3c(nc4ccccc24)CCC3)c1	–	–	–	7.31	–	–	–	–	–	0.00651	0.0162	–
Cc1ccc(-c2n[nH]c(=S)n2/N=C/c2ccc(C)o2)cc1	–	·	–	3.7	–	–	?	0.0182	–	0.0143	0.0259	–
NNc1cc(C(=O)O)ccc1Cl	–	·	·	–	–	–	·	·	·	·	·	·
O=c1[nH]c2cc3c(cc2cc1CN(Cc1nnnn1CC1CCCO1)C1CCCCC1)OCO3 (stereo unspecified)	–	–	–	7.4	–	–	–	?	0.025	–	0.016	?
COc1ccccc1CN(Cc1cc2cc(C)ccc2[nH]c1=O)Cc1nnnn1CC1CCCO1 (stereo unspecified)	–	–	–	–	–	–	·	·	·	·	·	·
O=C(NNS(=O)(=O)c1ccccc1[N+](=O)[O-])c1cccc([N+](=O)[O-])c1	–	–	–	–	–	–	·	·	·	·	·	·
Cc1ccc(-n2c(CNc3ccc(C)c(Cl)c3)n[nH]c2=S)cc1	–	–	–	3.5	–	–	–	0.084	–	0.011	–	?
